Assay outcomes (PubChem)
A selection: hits, their analogues and other compounds. The true share with any hit is near 15%.
HCMV antiviral: qHTS Assay for inhibitors of the human cytomegalovirus (HCMV); HFF cells, HCMV-luciferase reporter, 72 h; stronger effect = lower value; AID 1259415, 2018; 4.5% of 410,000 active; activity change, negative = inhibition, % at 57.5 µM; in the data active means activity change below about -60%; inconclusive means no clear call, values can overlap the other calls; inactive means above about -39%; further: on the % scale 0 is the no-effect control and ±100 the full control effect
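Compounds were evaluated in HFFs infected with an HCMV luciferase reporter virus (MOI 1 PFU/cell). Luciferase in lysates collected 72 h post infection served as the replication measure.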
Pf growth 96h: Primary qHTS for delayed death inhibitors of the malarial parasite plastid, 96 hour incubation | Potency, µM (highest dose often 28.7 µM), inactives show top-dose activity change, negative = inhibition, actives largely listed as inhibitors | AID 504834, 2011 | P. falciparum luciferase reporter growth, 96 h | 6.9% of 320,000 active; further: potency means the concentration at half of the fitted maximal effect; on the % scale 0 is the no-effect control and ±100 the full control effect
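Compounds incubated with erythrocytes infected by luciferase-expressing P. falciparum (2% hematocrit, 0.05% parasitemia final) for 96 hours, 37 C in 5% CO2. Growth inhibition scored as decreased luciferase luminescence.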
Sm TGR block: qHTS Assay for the Inhibitors of Schistosoma Mansoni Peroxiredoxins; Schistosoma mansoni thioredoxin glutathione reductase (TGR), Q962Y6; purified TGR, DTNB reduction, TNB absorbance 405 nm; Potency, µM (top dose mostly 114 µM), for inactives: at the top dose activity change, negative = inhibition, hits mostly inhibitors; 3% of 360,000 active; further: potency means the concentration at half of the fitted maximal effect; on the % scale 0 is the no-effect control and ±100 the full control effect; nearly all actives have a fitted effect of over 60% in size
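TGR 20 nM + NADPH 100 uM (dispensed conc.), cpd preinc 15 min RT; start with NADPH (500 uM addition) then DTNB (15 mM addition). Kinetic TNB absorbance, 405 nm filter. Four-parameter Hill fit across titration.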
HCV inh: qHTS Assay for Inhibitors of Hepatitis C Virus (HCV); Huh7.5.1 HCVcc-Cre infection, luciferase reporter, 44 h; Potency, µM (top dose mostly 41.8 µM), for inactives: at the top dose activity change, negative = inhibition, hits mostly inhibitors; 3.4% of 340,000 active; AID 651820, 2012; further: potency means the concentration at half of the fitted maximal effect; on the % scale 0 is the no-effect control and ±100 the full control effect
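A cell-based infection assay in which seeded cells (1,000 per well) receive test compound after 4 h, are inoculated with HCVcc-Cre at approximately 0.5 moi, and are incubated 44 h before luminescence detection.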
SARS PLP yeast: qHTS of Yeast-based Assay for SARS-CoV PLP; S. cerevisiae expressing SARS-CoV PLpro, growth rescue; 0.19% of 330,000 active; AID 485353, 2010; Potency, µM (highest dose often 32.9 µM), for the others: at the top dose activity, positive = growth rescue, usual class: activators; calls by dose curve; further: potency means the concentration at half of the fitted maximal effect; 0% is about no effect; nearly all actives have a fitted effect of over 55% in size
Pf growth 48h: Primary qHTS for delayed death inhibitors of the malarial parasite plastid, 48 hour incubation; P. falciparum luciferase growth in erythrocytes, 48 h; Potency, µM (top dose mostly 28.7 µM), for inactives: at the highest dose activity change, negative = inhibition, most hits filed as inhibitors; 5.9% of 310,000 active; AID 504832, 2011; further: potency means the concentration at half of the fitted maximal effect; on the % scale 0 is the no-effect control and ±100 the full control effect
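Luciferase-expressing parasites in RBCs, 2% Hct / 0.1% parasitemia final; RPMI 1640 + 0.5% Albumax; 37 C, 5% CO2, one generation; luminescence read-out, lower signal = inhibition.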
* marks the source's active call; other numbers are inactive results; ? = inconclusive; . = not tested or not shown; ! = not active in a repeat; [ ] = dose if it differs, or a comment. Unless noted, the call rests on the fitted dose curve; in most records, active means well fitted curve in the direction sought with a large enough effect; inconclusive means small, poorly fitted or top-dose-only effect, or another doubt; inactive means no such curve, though single readings can be large; an effect the other way counts as inactive or inconclusive.

SMILES	HCMV antiviral	Pf growth 96h	Sm TGR block	HCV inh	SARS PLP yeast	Pf growth 48h
CCOC(=O)[C@]12Cc3cc(OC)ccc3[C@H]1N(CC(=O)OC)C(=O)c1ccccc12	-10.9	.	.	.	.	.
CCOc1ccccc1NS(=O)(=O)N(C)C	12.8	13.1µM*	2.1%	23.2%	-2.8%	.
COc1cccc(NC(=O)c2ccc3c(c2)OCO3)c1	65.4	9.28µM*	0.0%	0.5%	-21.0%	222.7%
Cc1ccc(-c2nnc(SCC(=O)N3CCCc4ccccc43)o2)cc1	-9.4	.	-2.1%	.	.	.
O=C1c2ccccc2C(=O)N1Cc1nc2ccccc2c(=O)n1-c1ccc(Br)cn1	-5.3	7.38µM*	-4.5%	15.6%	-4.7%	28.5%
COC(=O)Nc1nc2ccccc2[nH]1	63.7	.	.	15.7%	.	.
COc1ccccc1CC(=O)N1CCN(c2ccccc2)CC1	1.7	?	-25.7%	3.6%	3.4%	18.8%
COc1ccc(-n2nnnc2C2CCN(S(=O)(=O)c3cc(Cl)ccc3OC)CC2)cc1	-78.2*	.	4.9%	.	.	.
C=CCNC(=S)N1CCC(C(=O)c2ccc(C)cc2)CC1	.	16.0%	-1.7%	-24.3%	-2.6%	6.2%[0.00184 µM]
COc1cc2nc(N3CCN(C(=O)[C@@H]4COc5ccccc5O4)CC3)nc(N)c2cc1OC	.	13.5µM*	.	.	.	15.1µM*
CC(C)(C)NC(=O)CN1CCN(C(=O)CCl)CC1	-63.4*	-22.0%	44.7µM*	-25.7%	1.5%	?
COc1ccc(-n2nc(C(=O)NCc3ccco3)c3c4ccccc4n(C)c3c2=O)cc1	7.0	30.9%	0.5%	2.4%	-5.8%	29.3%
O=S(=O)(Cc1ccccc1)NCCc1cccc(Cl)c1	-16.9	3.29µM*	3.2%	2.5%	-3.0%	-19.4%
CCCn1c(=O)c(C(=O)Nc2ccccc2)c(O)c2ccccc21	121.9	2.7%	0.0%	4.2%	-1.1%	32.6%
Cc1cc(C(=O)CSc2nnc(Nc3ccccc3)s2)c(C)n1CC1CCCO1 (configuration not stated)	28.5	10.8%[5.75 µM]	-26.0%[11.4 µM]	?	7.2%	.
C(=C\c1ccccn1)/c1cccnc1	22.8	107.3%	24.7%	.	-2.6%	104.5%
COc1ccc(S(=O)(=O)N2CCC(C(=O)Nc3ccc(S(=O)(=O)N4CCCC4)cc3)CC2)cc1OC	-18.4	4.65µM*	3.0%	-21.7%[8.37 µM]	-2.9%	?
CCOc1ccc(CCNC(=O)C2CCCN(c3nn4c(=O)cc(C)nc4s3)C2)cc1OCC (configuration not stated)	-13.7	0.147µM*	11.9%	?	-4.5%	?
N#CC(C(=O)C1CCCCC1)c1nc2ccccc2[nH]1 (configuration not stated)	-99.1*	?	4.1%	10µM*	-3.3%	?
COc1ccc(-n2cnnc2SCC(=O)NC2CCS(=O)(=O)C2)cc1 (configuration not stated)	9.1	0.1%	0.6%	-4.1%	.	4.1%
CN(c1ncnc(N)c1[N+](=O)[O-])C1CCCCC1	-94.0*	19.9%	5.5%	?	-0.4%	32.5%
OC[C@@H]1CN(Cc2ccc(Cl)cc2)C[C@H](n2cnc3c(NCc4ccc(F)cc4)ncnc32)O1	14.9	.	.	.	.	.
Cc1ccc(-c2ccc(/C=C3\SC(N4CCOCC4)=NC3=O)o2)cc1	-4.1	6.2%	?	12.6µM*	-7.9%	?
C/C(=N\NC(=O)c1c(C)nc2ccccn12)c1ccc(O)cc1O	-82.3*	3.29µM*	-12.6%	6.31µM*	0.2%	?
CCN(CC(=O)Nc1cc(S(=O)(=O)N2CCCCC2)ccc1Cl)Cc1ccccc1	4.2	10.4µM*	4.3%	?	-1.6%	10.4µM*
SMILES	HCMV antiviral	Pf growth 96h	Sm TGR block	HCV inh	SARS PLP yeast	Pf growth 48h
O=C(NC1CCCc2ccccc21)c1ccc2c(c1)sc1nc(-c3ccccc3)cn12 (configuration not stated)	.	.	3.1%	.	.	.
COc1ccc(N2CCN(S(=O)(=O)c3cc(C)ccc3OC)CC2)cc1	9.7	-2.7%	2.5%	2.82µM*	-0.2%	-12.1%
COc1ccc(C(=O)/C=C/c2ccc(N(C)C)cc2)c(OC)c1	-5.8	2.08µM*	3.9%	?	-2.4%	?
O=C(CCc1nnc(C2CCCCC2)o1)N1CCN(C2CCCCC2)CC1	-23.4	-15.0%	56.2µM*	7.3%	0.8%	25.7%
O=C(NCC1CCN(Cc2cccc(F)c2)CC1)c1cc2ccc3cccnc3c2[nH]1	-4.1	.	4.6%	.	.	.
CCN(CC)c1ccc2cc(C(=O)c3cccs3)c(=O)oc2c1	-30.2	.	.	.	.	.
Cc1cc(NC(=O)c2ccc3c(c2)OCCO3)ccc1NC(=O)c1cc2ccccc2o1	-7.5	?	.	11.2µM*	0.4%	20.6%
COc1cc(C2=NOC(C(=O)N3CCCc4ccccc43)C2)cc(OC)c1OC (configuration not stated)	102.2	11.8%	-0.6%	2µM*	-5.4%	-17.6%
COC(=O)c1ccccc1NC(=O)CNCCc1ccc(OC)c(OC)c1	33.5	-7.0%	-1.2%	1.8%	11.7%	0.0%
CCOc1ccc(-c2nnc(SCC(=O)NCc3ccc(Cl)cc3)o2)cc1	9.5	.	14.1µM*	.	.	.
CCOC(=O)C1(NC(=O)C2(N3C(=O)c4ccccc4C3=O)CCCC2)CCCC1	-13.3	.	.	-4.1%	.	.
CS(=O)(=O)N(CC(=O)N1CCC(C(N)=O)CC1)c1cc(C(F)(F)F)ccc1Cl	4.8	14.1%	27.1%	1.8%	-0.4%	23.4%
Cc1ccc(OCC(=O)N2CCCCCCC2)cc1	24.2	?	1.1%	6.2%	2.8%	0.0%
COc1ccc(NC(=O)c2ccc(-c3ccccc3)cc2)cc1NS(=O)(=O)c1ccc(F)cc1	-94.9*	?	6.4%	3.98µM*	-6.7%	?
O=C(NCC(c1ccc2c(c1)OCO2)N1CCN(c2ccccc2)CC1)c1ccc(F)c(F)c1 (configuration not stated)	-13.4	.	1.7%	.	.	.
COc1ccccc1CNC(=O)Cn1c(=O)oc2cc(S(=O)(=O)N3CCC(C)CC3)ccc21	-31.3	.	1.9%	.	.	.
CC(C)NC(=O)C1CCN(S(=O)(=O)c2ccc(N3CCCC3=O)cc2)CC1	0.0	?	1.1%	-0.2%	13.1%	-1.7%
CCOc1ccc(C2=NNC(c3cccnc3)=Nc3ccc(OC)cc32)cc1	-8.5	?	18.7%	?	-1.3%	?
